This is an account of results in PubChem BioAssay.

For some assays here: Potency and affinity values are given separately. Peptide text beside a SMILES is read from it.

Experiment [1] can be described thus: polyglutamine-triggered caspase-3 activation inhibitors, cell-based (AID 1583). The following applies: polyglutamine-induced caspase-3 activation, cell assay; stronger effect = higher value;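 tested at 10 µM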.
Experiment [2] can be described thus: suppressors of polyQ aggregation in yeast, 75Q-TubU reporter (AID 1593). As to conditions: Yeast 75Q polyglutamine aggregation reporter.
A short description of experiment [3]: rescue of polyQ-huntingtin neuronal dysfunction in worms, whole organism, C. elegans mechanosensory neurons, N-terminal huntingtin (AID 1599). The following applies: touch response, stronger effect = higher value.
The nature of experiment [4]: inhibitors of mitochondrial cytochrome c release, biochemical, purified mitochondria (AID 1603).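 Note: mouse liver mitochondria challenged with calcium chloride; signal normalized to the plate average as 100%.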 As to conditions: stronger effect = lower value.
A short description of experiment [5]: inhibitors of polyQ protein aggregation (AID 1604). The following applies: polyglutamine-induced protein aggregation inhibition assay; stronger effect = higher value; tested at 2.5 µM.

In the case of `CC(Oc1ccccc1)C(=O)NC1C(=O)N2C(C(=O)O)C(C)(C)S[C@H]12` (stereo not given in full), the inhibition in experiment [1] amounted to 11.5%. The score in experiment [2] was found to be 1.28. This compound had a rescue above control in experiment [3] of -11.5. Further, in experiment [4], the cytochrome c release ratio is 0.66. The inhibition of aggregation in experiment [5] is 83.6%.
For `CC(=O)[C@H]1CCC2C3CC=C4C[C@@H](O)CC[C@]4(C)C3CC[C@@]21C` (stereo not given in full) the same measures were 19.7%, 0.01, -2.78, 1.03 and 66.7%.
For `COC(=O)C(C)C[N+](C)(C)C` (stereo not given) the same measures were -13.8%, 1.1, -5.92, 1.54 and 60.6%.
The like results for `CC(N)C(O)c1cccc(O)c1` (stereo not given) were, in that order, -31.9%, 1.32, 2.5, 0.89 and 91.7%.
Regarding `CC(C)CC1NC(=O)CNC1=O` (stereo not given), the inhibition in experiment [1] worked out at 8.98%. Further, the score in experiment [2] was 1.33. In experiment [3], this compound showed a rescue above control of -6.28. Besides, in experiment [4], the cytochrome c release ratio was 1.01. For the same compound, the inhibition of aggregation in experiment [5] was -30.2%.
For the compound `COC(=O)/C(=C1\OC(=O)C(c2ccccc2)C1=O)c1ccccc1` (stereo not given), the inhibition in experiment [1] is -4.2%. In experiment [2], this compound registered a score of 0.04. Further, the rescue above control in experiment [3] was determined as 9.72. Further, the cytochrome c release ratio in experiment [4] amounted to 2.13. In addition, the inhibition of aggregation in experiment [5] was 31.4%.
The like results for `NC[C@@H]1O[C@H](OC2[C@@H](O)[C@H](O[C@@H]3[C@H](N)[C@@H](O)C[C@H](N)[C@H]3O[C@H]3O[C@H](CO)[C@@H](O)[C@H](O)[C@H]3N)O[C@@H]2CO)[C@H](N)[C@@H](O)[C@@H]1O` (stereo not given in full) were, in that order, 25.1%, 0.88, -2.53, 1.33 and 16.8%.
Consider `NC[C@@H]1O[C@H](O[C@H]2[C@@H](O)[C@H](O[C@@H]3[C@@H](O)[C@H](N)C[C@H](N)[C@H]3O[C@@H]3O[C@H](CO)[C@@H](O)C[C@H]3N)O[C@@H]2CO)[C@H](N)[C@@H](O)[C@@H]1O[C@H]1O[C@H](CO)[C@@H](O)[C@H](O)[C@@H]1O`, for which, in experiment [1], the inhibition is -3.41%. This compound displayed a score in experiment [2] of 1.7. In experiment [3], this compound showed a rescue above control of 7.71. Besides, the cytochrome c release ratio in experiment [4] turned out to be 0.95. Besides, the inhibition of aggregation in experiment [5] was found to be 11.6%.
For `Cc1cc(Nc2ccccc2C(=O)O)ccc1Cl` the same measures were -21.2%, -0.11, -9.28, 4.31 and 77.8%.
As for `CC1CC2C3CCC4=CC(=O)C=CC4(C)[C@@]3(F)C(O)CC2(C)[C@@]1(O)C(=O)CO` (stereo not given in full), in experiment [1], the inhibition amounted to 7.1%. Further, the score in experiment [2] stood at 1.26. The compound further registered a rescue above control in experiment [3] of 8.02. Besides, the cytochrome c release ratio in experiment [4] worked out at 1.12. The inhibition of aggregation in experiment [5] worked out at 59.3%.
Take `CC(=O)OCC(=O)[C@@]12OC(C)(C)O[C@@H]1C[C@H]1C3C[C@H](F)C4=CC(=O)C=CC4(C)[C@@]3(F)[C@@H](O)C[C@@]12C` (stereo not given in full): the inhibition in experiment [1] is -2.33%. In experiment [2], this compound had a score of 1.28. The rescue above control in experiment [3] worked out at 14.3. For the same compound, the cytochrome c release ratio in experiment [4] was determined as 0.88. In addition, the inhibition of aggregation in experiment [5] is 85.9%.
For the compound `NCC1CCC(N)C(OC2C(N)CC(N)C(OC3OC(CO)C(O)C(N)C3O)C2O)O1` (stereo not given), the inhibition in experiment [1] was -33.2%. Besides, the score in experiment [2] was determined as 0.99. The compound also gave a rescue above control in experiment [3] of -7.39. Also, the cytochrome c release ratio in experiment [4] turned out to be 0.86. For the same compound, the inhibition of aggregation in experiment [5] came to 4.76%.
In the case of `O=c1cc(-c2ccccc2)oc2cc(O)c(O)cc12`, the inhibition in experiment [1] stood at 18.9%. Moreover, the score in experiment [2] amounted to 1.42. Also, the rescue above control in experiment [3] was 7.3. Further, the cytochrome c release ratio in experiment [4] was 1.21. In addition, in experiment [5], the inhibition of aggregation was found to be 41%.
The like results for `C[C@@H]1CC2C3C[C@H](F)C4=CC(=O)C=CC4(C)C3(F)[C@@H](O)CC2(C)C1C(=O)COC(=O)C(C)(C)C` (stereo not given in full) were, in that order, 26.8%, 0.1, -3.49, 1.09 and 38%.
Turning to `NCCCCC(N)C(=O)NC(Cc1c[nH]c2ccccc12)C(=O)NC(CCCCN)C(=O)O` (stereo not drawn) (H-Lys-Trp-Lys-OH; configuration not given here), in experiment [1], the inhibition turned out to be 5.19%. Besides, the score in experiment [2] came to 1.32. The rescue above control in experiment [3] was determined as 22.9. The cytochrome c release ratio in experiment [4] was 0.99. The inhibition of aggregation in experiment [5] turned out to be 83.9%.
The like results for `CC(=O)C1CCC2C3CC=C4CC(OS(=O)(=O)O)CC[C@]4(C)C3CC[C@]12C` (stereo not given in full) were, in that order, -1.98%, 0.85, 6.71, 1.34 and 37.2%.
The like results for `OCCS` were, in that order, 26.7%, 1.26, -1.67, 1.18 and 29.4%.
For `NCCCCC(N)C(=O)NCC(=O)NC(Cc1cnc[nH]1)C(=O)NC(CCCCN)C(=O)O` (stereo not given) (H-KGHK-OH; configuration not given here) the same measures were -1.51%, 2.04, 2.83, 0.86 and 36%.
Take `CC12CC[C@@H]3c4ccc(O)cc4CCC3[C@@H]1CCC2=O` (stereo not given in full): the inhibition in experiment [1] was -0.88%. In addition, in experiment [2], the score amounted to 0.11. In addition, the rescue above control in experiment [3] came out at 10.3. The cytochrome c release ratio in experiment [4] is 0.91. In addition, the inhibition of aggregation in experiment [5] was found to be 62%.

Broadly, the inhibition is the relative decrease from the control value, in per cent.
